Data on eight compounds can be found in PubChem BioAssay (NCI).

Test systems include SR leukemia; RPMI-8226 leukemia; OVCAR-8 ovarian; OVCAR-5 ovarian; OVCAR-4 ovarian; SK-OV-3 ovarian; IGROV1 ovarian; OVCAR-3 ovarian; HS 578T breast; NCI/ADR-RES ovarian; T-47D breast; BT-549 breast; MDA-MB-435 melanoma; SW-620 colon; MCF7 breast; HCT-116 colon; HCC-2998 colon; KM12 colon; MDA-MB-468 breast.
Holding throughout (assay): NCI-60 one-dose screen, 48 h (100 = growth as untreated, 0 = no growth, -100 = all killed)
What all share (settings): 10 µM unless noted

About 83,000 compounds went through this panel and 20% of them were active in at least one assay; those are over-represented in the sample as a whole.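 Assay: single dose, 48 h. Readout: percent growth (0 = no net growth; negative = cell death). Active: <10.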 Values without a mark were called inactive. The source made the active and inactive calls.

Regarding `COc1ccc(Nc2ncnc3sc4c(c23)CCN(Cc2ccccc2)C4)cc1`, the growth was 82.9% in the assay with SR leukemia; 62.1% with RPMI-8226 leukemia; 82.8% with OVCAR-8 ovarian; 106% in the assay on OVCAR-5 ovarian; 68.4% with OVCAR-4 ovarian; 102% in the assay with SK-OV-3 ovarian. The growth in the assay on IGROV1 ovarian was 80.8%; in the assay on OVCAR-3 ovarian, 93.7%; in the assay with HS 578T breast it was 74.8%; with NCI/ADR-RES ovarian, 76.7%; in the assay with T-47D breast it was 27.3%; in the assay on BT-549 breast it was 38.8%. The growth with MDA-MB-435 melanoma was 82.1%; in the assay on SW-620 colon, 99.8%; in the assay with MCF7 breast, 53.4%; in the assay on HCT-116 colon, 86.4%; with HCC-2998 colon, 105%; in the assay with KM12 colon it was 82.1%. In addition, the growth with MDA-MB-468 breast was 56.6%.
Take `O=[N+]([O-])c1cccc(-c2nnc3c(/C=C/c4ccc(F)cc4)nc4ccccc4n23)c1`: the growth in the assay with SR leukemia is 85.2%; in the assay on RPMI-8226 leukemia, 102%; with OVCAR-8 ovarian, 85.2%; in the assay on OVCAR-5 ovarian, 108%; in the assay with OVCAR-4 ovarian it was 73.7%; with SK-OV-3 ovarian it was 101%. Besides, the growth in the assay with IGROV1 ovarian was 109%; with OVCAR-3 ovarian, 116%; in the assay on HS 578T breast, 47.9%; in the assay on NCI/ADR-RES ovarian it was 87.4%; in the assay on T-47D breast, 74.3%; in the assay with BT-549 breast, 87.5%. Further, the growth with MDA-MB-435 melanoma is 102%; in the assay with SW-620 colon, 96.1%; with MCF7 breast, 28.4%; in the assay on HCT-116 colon, 81.1%; with HCC-2998 colon, 105%; in the assay on KM12 colon, 97.6%. In the assay on MDA-MB-468 breast, the growth is 0.494% (active).
As for `COc1cc(C2CC(c3cc(OC)c(OC)c(OC)c3)=Nc3c(N)nc(N)nc3N2)ccc1Oc1nc(Nc2ccc(F)cc2)nc(N(C)C)n1` (configuration not stated), the growth with SR leukemia is -7.88% (active); with RPMI-8226 leukemia it was 33.9%; with OVCAR-8 ovarian, 59%; in the assay on OVCAR-5 ovarian, 105%; in the assay with OVCAR-4 ovarian, 49.2%; in the assay on SK-OV-3 ovarian, 107%. In addition, the growth with IGROV1 ovarian was 70.8%; in the assay with OVCAR-3 ovarian, 74.2%; in the assay with HS 578T breast, 48.2%; in the assay on NCI/ADR-RES ovarian, 66.4%; in the assay on T-47D breast, 65.8%; in the assay on BT-549 breast it was 74.7%. Moreover, the growth in the assay on MDA-MB-435 melanoma is 66.4%; with SW-620 colon, 50.7%; with MCF7 breast, 23.4%; in the assay on HCT-116 colon, 22.9%; in the assay on HCC-2998 colon, 36.8%; with KM12 colon, 42.9%. For the same compound, the growth with MDA-MB-468 breast is -22.6% (active).
As to `COc1ccc(-c2cc(C(=O)N=Nc3c(O)[nH]c4ccc(Cl)cc34)c3ccccc3n2)cc1OC`, the growth is 103% in the assay with SR leukemia; 119% in the assay with RPMI-8226 leukemia; 110% in the assay with OVCAR-8 ovarian; 104% in the assay on OVCAR-5 ovarian; 116% with OVCAR-4 ovarian; 154% with SK-OV-3 ovarian. Moreover, the growth in the assay with IGROV1 ovarian was 93%; in the assay with OVCAR-3 ovarian, 118%; in the assay with HS 578T breast, 110%; in the assay with NCI/ADR-RES ovarian, 98.2%; in the assay with T-47D breast it was 106%; with BT-549 breast it was 113%. Further, the growth in the assay on MDA-MB-435 melanoma was 119%; in the assay with SW-620 colon, 103%; with MCF7 breast it was 87.8%; in the assay on HCT-116 colon, 101%; with HCC-2998 colon it was 109%; with KM12 colon it was 101%. Also, the growth in the assay with MDA-MB-468 breast was 98.9%.
Take `COc1ccc2[nH]c(O)c(N=Nc3nc(-c4ccc(Cl)cc4)cs3)c2c1`: the growth with SR leukemia was 5.78% (active); in the assay on RPMI-8226 leukemia, 13.1%; with OVCAR-8 ovarian it was -64.4% (active); in the assay on OVCAR-5 ovarian, 10.3%; in the assay with OVCAR-4 ovarian it was -49.9% (active); in the assay with SK-OV-3 ovarian, -38.4% (active). The growth was -3.99% (active) in the assay on IGROV1 ovarian; -90.4% (active) in the assay with OVCAR-3 ovarian; 9.33% (active) in the assay with HS 578T breast; -37.4% (active) in the assay with NCI/ADR-RES ovarian; -21.5% (active) in the assay on T-47D breast; 25.9% in the assay with BT-549 breast. The growth is 33.2% in the assay on MDA-MB-435 melanoma; 2.98% (active) with SW-620 colon; -19% (active) in the assay with MCF7 breast; -74.9% (active) with HCT-116 colon; 1.1% (active) with HCC-2998 colon; 4.66% (active) with KM12 colon. Moreover, in the assay on MDA-MB-468 breast, the growth was -60.8% (active).
For `CCCCCCCCc1cccc(CC(=O)Nc2ccc(C)cc2C(=O)O)c1`, the growth is 31.1% [25 µM] with SR leukemia; 25.4% [25 µM] in the assay on RPMI-8226 leukemia; 45.6% [25 µM] in the assay on OVCAR-8 ovarian; 75.6% [25 µM] in the assay on OVCAR-5 ovarian; 86.1% [25 µM] in the assay with OVCAR-4 ovarian; 89.2% [25 µM] in the assay on SK-OV-3 ovarian. Besides, the growth in the assay on IGROV1 ovarian was 42.5% [25 µM]; in the assay with OVCAR-3 ovarian, 69.4% [25 µM]; in the assay on HS 578T breast, 89.8% [25 µM]; with NCI/ADR-RES ovarian, 49.6% [25 µM]; in the assay on T-47D breast it was 65.6% [25 µM]; in the assay on BT-549 breast it was 73.6% [25 µM]. Besides, the growth with MDA-MB-435 melanoma is 54.9% [25 µM]; in the assay with SW-620 colon, 51.2% [25 µM]; in the assay with MCF7 breast it was 36.7% [25 µM]; with HCT-116 colon, 28.1% [25 µM]; in the assay on HCC-2998 colon, 69.4% [25 µM]; in the assay with KM12 colon it was 45.8% [25 µM]. In the assay on MDA-MB-468 breast, the growth was 73% [25 µM].
Regarding `CC1=C(C(=O)Nc2ccccc2)C(c2ccc3ccccc3c2)n2c(nc3ccccc32)N1` (configuration not stated), the growth in the assay with SR leukemia was 38.4%; in the assay on RPMI-8226 leukemia, 40.8%; in the assay with OVCAR-8 ovarian, 6.23% (active); with OVCAR-5 ovarian, 97.9%; with OVCAR-4 ovarian, -35.4% (active); with SK-OV-3 ovarian it was 107%. The growth was 67.4% with IGROV1 ovarian; -21.9% (active) in the assay with OVCAR-3 ovarian; 40.3% in the assay on HS 578T breast; 41.4% with NCI/ADR-RES ovarian; 91.8% in the assay on T-47D breast; 92.9% in the assay on BT-549 breast. Moreover, the growth in the assay on MDA-MB-435 melanoma is 53.9%; with SW-620 colon it was 9.24% (active); with MCF7 breast it was 9.9% (active); in the assay with HCT-116 colon, -36.4% (active); with HCC-2998 colon it was 52.3%; in the assay with KM12 colon, 69.4%. Moreover, in the assay with MDA-MB-468 breast, the growth is 17.9%.
As for `COc1cccc(/C=C/c2nc3ccccc3c(=O)n2CC(=O)Nc2ccccc2)c1`, the growth with SR leukemia was 90%; in the assay with RPMI-8226 leukemia it was 71.3%; in the assay on OVCAR-8 ovarian it was 21.9%; in the assay on OVCAR-5 ovarian, 65.9%; in the assay on OVCAR-4 ovarian, -1.67% (active); in the assay on SK-OV-3 ovarian, 54.2%. For the same compound, the growth in the assay on IGROV1 ovarian was 61%; in the assay on OVCAR-3 ovarian, 74.6%; with HS 578T breast it was 3.02% (active); in the assay with NCI/ADR-RES ovarian, 33%; in the assay on T-47D breast, 36.7%; with BT-549 breast, 43.9%. Further, the growth in the assay with MDA-MB-435 melanoma is 70.6%; with SW-620 colon it was 51.1%; with MCF7 breast it was 41.6%; in the assay with HCT-116 colon it was 35.7%; in the assay with HCC-2998 colon, 89.8%; in the assay with KM12 colon, 94.2%. Further, the growth in the assay with MDA-MB-468 breast was 83.4%.
